High-throughput results: PubChem BioAssay, National Center for Advancing Translational Sciences (NCATS)
12-LOX inh = Primary qHTS assay for inhibitors of human arachidonate 12S-lipoxygenase (ALOX12): Round 2; Polyunsaturated fatty acid lipoxygenase ALOX12 (Homo sapiens), P18054; purified 12hLO, xylenol orange hydroperoxide absorbance; Potency, µM (series often up to 108 µM), for the others: at the top dose activity change, negative = inhibition, most hits filed as inhibitors; actives 1.1% (n = 580,000); further: potency means the concentration at half of the fitted maximal effect
Target sequence (P18054 whole entry, looked up): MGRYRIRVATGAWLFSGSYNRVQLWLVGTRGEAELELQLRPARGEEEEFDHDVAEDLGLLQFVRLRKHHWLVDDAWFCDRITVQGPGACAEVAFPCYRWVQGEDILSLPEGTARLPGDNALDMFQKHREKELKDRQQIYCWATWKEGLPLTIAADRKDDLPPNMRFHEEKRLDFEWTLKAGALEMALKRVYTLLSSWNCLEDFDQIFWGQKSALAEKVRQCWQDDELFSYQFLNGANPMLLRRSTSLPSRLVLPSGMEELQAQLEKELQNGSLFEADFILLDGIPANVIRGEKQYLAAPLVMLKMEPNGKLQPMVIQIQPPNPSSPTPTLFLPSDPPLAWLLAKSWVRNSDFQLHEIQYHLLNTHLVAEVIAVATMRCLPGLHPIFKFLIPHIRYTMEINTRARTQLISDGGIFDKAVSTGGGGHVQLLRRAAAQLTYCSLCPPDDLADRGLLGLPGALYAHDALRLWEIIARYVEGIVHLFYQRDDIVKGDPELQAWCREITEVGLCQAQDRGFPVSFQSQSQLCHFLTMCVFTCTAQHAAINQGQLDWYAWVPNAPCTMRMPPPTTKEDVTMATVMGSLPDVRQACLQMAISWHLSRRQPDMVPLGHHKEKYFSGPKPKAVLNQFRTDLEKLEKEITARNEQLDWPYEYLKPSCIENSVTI
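Purified human 12hLO (150 nM final) in 25 mM Hepes, 0.01% Triton X-100, pH 7.0 was preincubated 15 min at room temperature with compound. Then 40 uM arachidonic acid was added, 30 min. Hydroperoxide was read by Fe-XO absorbance ratio 573/405 nm.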
TDP1 cell CPT = qHTS for Inhibitors of human tyrosyl-DNA phosphodiesterase 1 (TDP1): qHTS in cells in presence of CPT | chicken DT40 Tdp1-/-;hTDP1 cells + 20 nM CPT, ATP luminescence, 48 h | Potency, µM (series often up to 46.2 µM), for inactives: at the top dose activity change, negative = growth inhibition, hits mostly inhibitors | actives 12% (n = 420,000); further: potency means the concentration at half of the fitted maximal effect; nearly all actives have a fitted effect of over 55% in size
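Cell growth measured by CellTiter-Glo luminescence after a minimum 48 h, 37 C compound exposure with 20 nM CPT in Tdp1-knockout DT40 cells stably expressing hTDP1, seeded 400/well; qHTS titration format.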
IL1B secr inh = qHTS for Inhibitors of Inflammasome Signaling: IL-1-beta AlphaLISA Primary Screen; THP-1 LPS/ATP IL-1B secretion, AlphaLISA, 16 h; stronger effect = lower value; activity change, % at 57.5 µM; actives 4.7% (n = 360,000); in the data active means activity change below about -50%; inconclusive means mostly about -30% to -49%
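THP-1 cells pretreated 1 hr with compounds (up to 57.5 uM final), then stimulated with LPS (250 ng/mL final) plus ATP (1.25 mM final); secreted IL-1B measured by AlphaLISA after 16 hr, decreased signal indicating inhibition.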
HT1080NT lethal = qHTS for induction of synthetic lethality in tumor cells producing 2HG: qHTS for the HT-1080-NT fibrosarcoma cell line; HT-1080-NT fibrosarcoma viability, CellTiter-Glo ATP luminescence, 48 h; Potency, µM (top dose mostly 46.1 µM), for the others: top-dose activity, negative = less viability, actives largely listed as cytotoxic; actives 1.6% (n = 360,000); AID 686970, 2013;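 further: NT is the 2HG producing partner of a matched IDH1 knockdown line; potency means the concentration at half of the fitted maximal effect; 0% = DMSO-treated cells and -100% = media-only wells without cells; nearly all actives have a fitted effect of over 55% in size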
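Read-out is CellTiter-Glo luminescence after 10 minutes at room temperature, following 48 hours' compound treatment of HT-1080-NT cells (750 cells/well, RPMI, 5% FBS, 37 degrees C).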
HT1080 IDH1KD tx = qHTS for induction of synthetic lethality in tumor cells producing 2HG: qHTS for the HT-1080-IDH1KD cell line. Potency, µM (doses to about 46.1 µM), without a hit: top-dose activity, negative = toxicity, most hits filed as cytotoxic. HT-1080 IDH1 knockdown viability, ATP luminescence, 48 h. AID 686971, 2013. actives 2% (n = 360,000);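 further: potency means the concentration at half of the fitted maximal effect; 0% = DMSO wells and -100% = cell-free medium wells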
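In this qHTS, HT-1080 cells depleted of IDH1 are exposed for 48 h at 37 °C to compound titrations. Toxicity is scored from CellTiter-Glo luminescence, with DMSO as full viability and medium alone as none.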
TDP1 cell noCPT = qHTS for Inhibitors of human tyrosyl-DNA phosphodiesterase 1 (TDP1): qHTS in cells in absence of CPT. actives 15% (n = 420,000). DT40 Tdp1-/- hTDP1 cells, no CPT, ATP luminescence, 48 h. Potency, µM (highest dose often 46.2 µM), for inactives: at the highest dose activity change, negative = growth inhibition, hits mostly inhibitors; further: potency means the concentration at half of the fitted maximal effect; nearly all actives have a fitted effect of over 55% in size
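Stably hTDP1-transfected Tdp1-null chicken DT40 cells were treated with library compounds minus camptothecin and grown for at least 48 hr at 37 °C, after which cellular ATP was quantified by luminescence.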
* marks the source's active call; other numbers are inactive results; [ ] = dose if it differs, or a comment. The sample as a whole holds a higher share of hits than the screen did. Unless noted, the call rests on the fitted dose curve; in most records, active means well fitted curve in the direction sought with a large enough effect; inconclusive means small, poorly fitted or top-dose-only effect, or another doubt; inactive means no such curve, though single readings can be large; an effect the other way counts as inactive or inconclusive. Unless noted, on the % scale 0 is the no-effect control and ±100 the full control effect.

How did COC(=O)c1ccccc1NC(=O)CN1CCN(C23CC4CC(CC(C4)C2)C3)CC1 do in these assays?
12-LOX inh: -21%; TDP1 cell CPT: 29µM*; IL1B secr inh: 7; HT1080NT lethal: 3%; HT1080 IDH1KD tx: -2%; TDP1 cell noCPT: inconclusive

How did COC(=O)c1ccc(C(=O)Nc2ccc(F)cc2)cc1 do in these assays?
12-LOX inh: 0%; TDP1 cell CPT: 10µM*; IL1B secr inh: 11; HT1080NT lethal: -16%; HT1080 IDH1KD tx: -12%; TDP1 cell noCPT: 8.2µM*

What do the screens show for `COc1cc2c(C(=O)N3CCN(c4cccc(Cl)c4)CC3)cn(C)c(=O)c2cc1OC`?
12-LOX inh: -14%; TDP1 cell CPT: 5.2µM*; IL1B secr inh: 2; HT1080NT lethal: inconclusive; HT1080 IDH1KD tx: 12µM*; TDP1 cell noCPT: 3.7µM*

How did O=C1[C@H]2[C@@H](c3ccc(F)cc3)N3C(=O)N(c4cccc(F)c4)C(=O)[C@@]3(Cc3ccc(Cl)cc3)[C@H]2C(=O)N1C1CCCCC1 do in these assays?
12-LOX inh: 4%; TDP1 cell CPT: inconclusive; IL1B secr inh: -3; HT1080NT lethal: 3%; HT1080 IDH1KD tx: 11%; TDP1 cell noCPT: inconclusive

Results for O=C(NCC(c1ccco1)N1CCc2ccccc21)C(=O)Nc1ccccc1F (stereo unspecified) ?
12-LOX inh: -17%; TDP1 cell CPT: inconclusive; IL1B secr inh: -7; HT1080NT lethal: -3%; HT1080 IDH1KD tx: -18%; TDP1 cell noCPT: 18µM*

What do the screens show for `Cc1ccc(C2c3c(-c4ccccc4O)n[nH]c3C(=O)N2CCCO)cc1` (stereo unspecified)?
12-LOX inh: -17%; TDP1 cell CPT: 18µM*; TDP1 cell noCPT: 29µM*

Results for Cc1cc(Cl)ccc1OCCn1cncn1 ?
12-LOX inh: -7%; TDP1 cell CPT: -4%; IL1B secr inh: 34; HT1080NT lethal: 6%; HT1080 IDH1KD tx: 0%; TDP1 cell noCPT: -2%

What do the screens show for `CCN(C(=O)/C=C/c1ccc2c(c1)OCO2)c1ccccc1`?
12-LOX inh: -26%; TDP1 cell CPT: inconclusive; IL1B secr inh: -4; HT1080NT lethal: 21%; HT1080 IDH1KD tx: 16%; TDP1 cell noCPT: inconclusive

Results for O=C(NCC1CC1)c1cc2c(c(-c3cccc(-c4ccccc4F)c3)n1)[C@H](CCO)N(C(=O)CC1CC1)C2 ?
12-LOX inh: -21%; TDP1 cell CPT: inconclusive; IL1B secr inh: 0; HT1080NT lethal: 23µM*; HT1080 IDH1KD tx: inconclusive; TDP1 cell noCPT: 18µM*

What do the screens show for `CC(C)C[C@H]1CN([C@@H](Cc2ccccc2)CN2CCC[C@H]2CN2C(=O)C(=O)NC[C@@H]2Cc2ccccc2)C(=O)C(=O)N1CCc1ccccc1`?
12-LOX inh: 0%; TDP1 cell CPT: inconclusive; IL1B secr inh: -2; HT1080NT lethal: 0%; HT1080 IDH1KD tx: 4%; TDP1 cell noCPT: inconclusive

How did Cc1csc2ncnc(NNC(=O)c3ccc(Cl)cc3)c12 do in these assays?
12-LOX inh: -1%; TDP1 cell CPT: inconclusive; IL1B secr inh: 35; HT1080NT lethal: -17%; HT1080 IDH1KD tx: inconclusive; TDP1 cell noCPT: 10µM*

Results for CC1(C(=O)Nc2ccc3c(c2)OCCO3)CCC(=O)N1C1CCN(Cc2ccccc2)CC1 (stereo unspecified) ?
12-LOX inh: -24%; TDP1 cell CPT: 7%; IL1B secr inh: -15; HT1080NT lethal: 18%; HT1080 IDH1KD tx: 14%; TDP1 cell noCPT: 2%

What do the screens show for `O=C(CCc1ccccc1)N1CCCC(n2cc(-c3nc(-c4ccccc4)no3)nn2)C1` (stereo unspecified)?
12-LOX inh: -10%

How did CCCN1CCc2nc(SCC(=O)Nc3ccc(C)c(Cl)c3)[nH]c(=O)c2C1 do in these assays?
12-LOX inh: 31%; TDP1 cell CPT: inconclusive; IL1B secr inh: -8; HT1080NT lethal: -1%; HT1080 IDH1KD tx: -2%; TDP1 cell noCPT: 18µM*

What do the screens show for `CC1=C(C(=O)NC2CC(=O)N(Cc3cccc4ccccc34)C2)OCCO1` (stereo unspecified)?
12-LOX inh: 28%

What do the screens show for `O=C(CCS(=O)(=O)c1ccc(Cl)cc1)OCc1ccccc1`?
12-LOX inh: -26%

What do the screens show for `Cc1cc(=O)n(CC(=O)Nc2cccc(C#N)c2)c(N2CCOCC2)n1`?
12-LOX inh: -14%

What do the screens show for `O=C1C=CC(=O)N1c1cccc2cccnc12`?
12-LOX inh: inconclusive; TDP1 cell CPT: 16µM*; IL1B secr inh: -23; HT1080NT lethal: 1%; HT1080 IDH1KD tx: 0%; TDP1 cell noCPT: inconclusive

What do the screens show for `Nc1nc(CN2CCN(Cc3ccccc3)CC2)nc(Nc2ccccc2)n1`?
12-LOX inh: 2%; TDP1 cell CPT: -27%; IL1B secr inh: 13; HT1080NT lethal: inconclusive; HT1080 IDH1KD tx: inconclusive; TDP1 cell noCPT: -26%

How did COc1ccc(N(C(=O)COc2cccc(C)c2)S(=O)(=O)c2ccc(C)cc2)cc1 do in these assays?
12-LOX inh: -21%; TDP1 cell CPT: 18µM*; IL1B secr inh: 16; HT1080NT lethal: -11%; HT1080 IDH1KD tx: -9%; TDP1 cell noCPT: -28%

What do the screens show for `COc1ccc(OC)c(CCNC(=O)c2c(C)oc3ncn(CC(C)C)c(=O)c23)c1`?
12-LOX inh: -8%; TDP1 cell CPT: inconclusive; TDP1 cell noCPT: 18µM*

How did COc1ccc(CNC(=O)c2cc(S(=O)(=O)N3CCCCC3)ccc2Cl)cc1OC do in these assays?
12-LOX inh: -7%; TDP1 cell CPT: inconclusive; IL1B secr inh: -9; HT1080NT lethal: 9.2µM*; HT1080 IDH1KD tx: -18%; TDP1 cell noCPT: 18µM*

Results for O=C(Oc1ccc2oc3ccccc3c2c1)C1CCOCC1 ?
12-LOX inh: -5%

Results for Cc1ccccc1Oc1ccc(NC(=O)C2CC=CCC2C(=O)O)cc1 (stereo unspecified) ?
12-LOX inh: 16%; TDP1 cell CPT: 15µM*; IL1B secr inh: 0; HT1080NT lethal: -5%; HT1080 IDH1KD tx: -4%; TDP1 cell noCPT: 6.5µM*

How did COC(c1ccccc1)c1nnc(CCC(=O)N(C)CCOc2ccccc2)o1 (stereo unspecified) do in these assays?
12-LOX inh: -1%; TDP1 cell CPT: 15%; IL1B secr inh: -59*; HT1080NT lethal: -1%; HT1080 IDH1KD tx: -8%; TDP1 cell noCPT: inconclusive

How did O=C(NC1CCCCC1)N1CCC2(CC1)CC(N(C(=O)c1ccccc1)C1CC1)CCO2 (stereo unspecified) do in these assays?
12-LOX inh: 25%

What do the screens show for `CC(=O)Nc1ccccc1NC(=O)CN1CCN(Cc2ncccc2C)CC1`?
12-LOX inh: 94%
